High-throughput results from PubChem BioAssay.
GPR32 ag: activates human resolvin D1 receptor GPR32; O75388; CHO-K1 GPR32 beta-arrestin PathHunter luminescence, 90 min; zero percent set by DMSO-only wells; activation, % at 76.9 µM; 2.5% of 48,000 active;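 active means activation of at least 60% and not above a set upper limit, about 1 call in 100 departs from these limits; inconclusive means activation of 40% to 60%, or above that upper limit; inactive means activation under 40%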; further: 0% is about no effect
Target sequence (O75388 whole entry, looked up): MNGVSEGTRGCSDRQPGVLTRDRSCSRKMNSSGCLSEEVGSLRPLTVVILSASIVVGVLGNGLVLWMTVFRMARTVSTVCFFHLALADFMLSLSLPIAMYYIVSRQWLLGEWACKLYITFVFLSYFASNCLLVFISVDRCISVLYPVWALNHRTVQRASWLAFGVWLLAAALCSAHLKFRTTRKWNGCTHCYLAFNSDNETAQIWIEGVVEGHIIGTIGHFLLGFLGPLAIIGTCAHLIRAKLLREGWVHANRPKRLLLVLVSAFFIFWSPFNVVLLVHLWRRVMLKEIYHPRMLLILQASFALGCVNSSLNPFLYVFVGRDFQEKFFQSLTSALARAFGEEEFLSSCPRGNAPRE
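Readings come from a cell-based beta-arrestin complementation format: CHO-K1 GPR32 stable cells (2,500/well) treated 90 min with compounds, then beta-Gal substrate added for 1 h before chemiluminescence imaging.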
HTT promoter inh: inhibits huntingtin promoter activity. 0.93% of 48,000 active. Potency, µM (doses to about 57.5 µM), for the others: at the top dose activity change, negative = inhibition, most hits filed as inhibitors. AID 1508623. HEK293 HTT promoter firefly luciferase reporter, 24 h; further: potency means the concentration at half of the fitted maximal effect; nearly all actives have a fitted effect of over 50% in size
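Luminescence was read after Dual-Glo reagent and a 10 min room-temperature incubation. Values were normalized to vehicle (0% activity) and zero RLU (-100% activity). Reporter HEK293 cells had been exposed to compounds (up to 57.5 uM final) for 24 h.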
HTT-AS act: activators of huntingtin-antisense promoter activity. AID 1508624. Potency, µM (titrated, usually from 57.5 µM), for inactives: at the highest dose activity change, positive = activation, hits mostly activators. 0.24% of 48,000 active. HEK293 HTT-AS promoter firefly luciferase reporter, 24 h; response scale: percent change from vehicle, -100% = no light; further: potency means the concentration at half of the fitted maximal effect; nearly all actives have a fitted effect of over 55% in size
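HEK293 cells carrying firefly luciferase reporters were seeded at 2,500 per well in Opti-MEM and cultured for 24 h. They were then treated with compounds at up to 57.5 uM final for 24 h at 37 degrees C before Dual-Glo luminescence readout.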
The depositor's hits bear a star; ? = inconclusive; . = not tested or not shown; [ ] = dose if it differs, or a comment. This is a sample that favours compounds with a hit; in the whole collection about 3.7% have one here. Unless noted, the call rests on the fitted dose curve; in most records, active means well fitted curve in the direction sought with a large enough effect; inconclusive means small, poorly fitted or top-dose-only effect, or another doubt; inactive means no such curve, though single readings can be large; an effect the other way counts as inactive or inconclusive.

SMILES	GPR32 ag	HTT promoter inh	HTT-AS act
CC(=O)N1c2ccccc2CC1C(=O)N1CCN(c2ccccc2F)CC1 (stereo unspecified)	-14	-23%	-6%
COc1ccc(C(=O)NCC(c2cccnc2)N2CCN(c3ccccc3OC)CC2)cc1 (stereo unspecified)	13	?	-53%
CN[C@H]1[C@@H](O)[C@@H]2O[C@@H]3O[C@H](C)CC(=O)[C@]3(O)O[C@@H]2[C@@H](NC)[C@H]1O	.	?	-93%
Cc1ccc(NC(=O)Nc2nnc(N(C)Cc3ccccc3)s2)cc1	-11	-1%	-12%
CCOc1ccc(NC(=O)N2CC=C(c3c[nH]c4ccccc34)CC2)cc1	-8	?	-20%
Cc1c(-c2cccc(NC(=O)c3ccc(F)c(F)c3)c2)nc2ncccn12	64*	-2%	-11%
Cc1ccc(-n2ncc3c(Nc4cccc(C)c4)ncnc32)cc1	?	67%	?
Cc1cc(NCc2ccc(Cl)cc2)n2cnnc2n1	-2	25µM*	-70%
CSc1ncc(C(=O)Nc2ccc(C)c(Cl)c2)c(-c2ccccc2)n1	-5	?	-38%
CC(Sc1ncc(S(=O)(=O)c2ccc(C(C)C)cc2)c(N)n1)C(=O)Nc1ccccc1 (stereo unspecified)	1	32µM*	-47%
CC[C@H](C)n1cc(C)c2c(C(=O)NCc3c(C)cc(C)[nH]c3=O)cc(-c3ccc(N4CCNCC4)nc3)cc21	.	-4%	-3%
Cc1cc(O)c2c(O)c3c(O)cccc3cc2c1	108*	-4%	-13%
COc1ccccc1N1CCN(C(=O)CCn2cnc3onc(-c4ccc(F)cc4)c3c2=O)CC1	1	4%	-10%
Cc1ccc(-n2ncc3c(NCCCN4CCOCC4)ncnc32)cc1Cl	14	?	-7%
Cc1ccc(-c2nc3scc(CCNS(=O)(=O)c4ccc(Oc5ccccc5)cc4)n3n2)cc1	-5	20µM*	-84%
CCn1c(=O)cc(OCC(=O)Nc2ccccc2Cl)c2ccccc21	-17	-18%	-37%
Cc1cccc(Oc2ccc3c(c2)Oc2ccccc2NC3=O)c1	95*	-1%	-26%
CCNc1ccc(-c2nc(-c3ccco3)no2)cc1[N+](=O)[O-]	-7	63%	0.35µM*
CNC(=O)c1ccc(N2C(=S)N(c3cnc(C#N)c(C(F)(F)F)c3)C(=O)C23CCC3)cc1F	.	?	-9%
CC(C)(C)c1cc(C(C)(C)C)c(NC(=O)c2c[nH]c3ccccc3c2=O)cc1O	.	-26%	-8%
Cc1oc(-c2ccccc2F)nc1CSCC(=O)N1CCN(c2ccccc2)CC1	4	22µM*	-64%
Cc1cccc(NC(=O)c2ccc(F)c(S(=O)(=O)N3CCN(c4ccc(F)cc4)CC3)c2)c1	-15	?	-31%
CCn1c(=N)n(CCOc2ccc(Br)cc2)c2ccccc21	5	?	-33%
O=C(CSc1nc2c(c(=O)[nH]1)CCC2)Nc1cc(C(F)(F)F)ccc1Cl	83*	-17%	-8%
COCCn1ccc2c(OCC(=O)Nc3c(C)cc(C)cc3C)cccc2c1=O	-10	-12%	-15%
SMILES	GPR32 ag	HTT promoter inh	HTT-AS act
CC(=O)N1CCCc2cc(S(=O)(=O)N(C)CC(=O)Nc3ccc(C(C)C)cc3)ccc21	19	?	-1%
O=C(COc1ccc2oc3c(c2c1)CCCC3)Nc1ccc(Br)cc1	6	-14%	-31%
O=C(Nc1cccc(Cl)c1)Nc1ncc(CCNc2ncnc3ccsc23)s1	.	-7%	-26%
CC(C)C[C@@H](N)[C@H](O)C(=O)N[C@H](C(=O)N[C@H](C(=O)N[C@@H](CC(=O)O)C(=O)O)C(C)C)C(C)C	.	-22%	-11%
CCOC(=O)c1c(NC(=O)COc2ccc(OC)cc2)sc(C(=O)N(CC)CC)c1C	-24	11µM*	-58%
CN(C)CCn1nnnc1SCC1=C(C(=O)O)N2C(=O)[C@@H](NC(=O)Cc3csc(N)n3)[C@H]2SC1	-4	3%	2%
CCCCCCCN(CC)CCCC(O)c1ccc(NS(C)(=O)=O)cc1 (stereo unspecified)	.	3%	-14%
CC(=O)Nc1cccc(-c2nnc(SCC(=O)c3ccc([N+](=O)[O-])cc3)o2)c1	?	-24%	5%
CCOc1ccc(Cn2c(=O)oc3ccccc32)cc1	-4	8%	-7%
Cc1ccccc1NC(=O)Nc1ccc2nc(N3CCN(C)CC3)cc(C)c2c1	31	9%	-12%
O=C(CSCc1ccc(F)cc1)N1CCN(c2ccccc2F)CC1	-13	2%	23%
CCOc1ccc(S(=O)(=O)Nc2ccc3oc(C)c(C(=O)OC(C)C)c3c2)cc1	87*	?	-7%
COc1ccc(C=Cc2cc(OC)c(OC)c(OC)c2)cc1O	.	-27%	-36%
COc1cc2nc(SCc3cccc(Cl)c3)n3nc(CCn4nc(C)cc4C)nc3c2cc1OC	3	32%	22%
Fc1ccc(CN2CCc3nc(N4CCN(c5ccccc5F)CC4)ncc3C2)c(F)c1	-20	-47%	-28%
N=c1n(CCN2CCCCC2)c2ccccc2n1CC(O)COc1ccccc1 (stereo unspecified)	65*	?	-50%
COc1ccc2[nH]cc(CCNC(=O)Nc3c(C)cccc3C)c2c1	32	18%	-4%
Cc1ccc(NS(=O)(=O)c2ccc3[nH]c4c(c3c2)CCCCCC4)cc1C	-2	?	-33%
CCn1c(=O)cc(OCC(=O)NCc2ccccc2OC)c2ccccc21	118*	-14%	-12%
COc1ccc(-n2ccnc(NCc3ccc(Cl)cc3)c2=O)cc1	60*	?	-35%
O=C(NCCc1nc2ccccc2n1Cc1ccc(Cl)cc1Cl)c1ccco1	-26	?	-41%
Cc1ccc(-n2ncc3c(N4CCN(c5ccccc5)CC4)ncnc32)cc1C	6	-9%	0%
COc1cccc(NC(=O)Cn2c(=O)oc3cc(S(=O)(=O)N4CCCCC4)ccc32)c1	116*	?	-40%
COc1ccc(Br)cc1C(=O)Nc1nc2ccc(F)cc2s1	-6	100%	1.8µM*
CCOc1ccc(CCNc2ncnc3onc(-c4ccc(Cl)cc4)c23)cc1	-3	14µM*	-68%
SMILES	GPR32 ag	HTT promoter inh	HTT-AS act
Cc1ccc(C)c(Nc2nc3nonc3nc2Nc2cccc(C)c2C)c1	-8	?	-88%
CC(C)NCCCC1(C(N)=O)c2ccccc2-c2ccccc21	-29	-1%	-13%
COC(=O)CCCCC(CCSS/C(CCO)=C(\C)N(C=O)Cc1cnc(C)nc1N)SC(C)=O (stereo unspecified)	-49	-4%	-4%
CC(C)(C)OC(=O)N1CCC(c2c(C(=O)Nc3ccc4c(c3)OCCO4)cnn2-c2ccccc2)CC1	-22	?	-49%
COc1ccc(Nc2nnc(-c3ccc(C)c(S(=O)(=O)N4CCOCC4)c3)c3ccccc23)cc1	11	-6%	10%
Cc1ccc(NC(=O)CC(C)S(=O)(=O)c2ccc3c(c2)NC(=O)CO3)c(C)c1 (stereo unspecified)	74*	19%	-8%
COc1cccc(-c2ccc3c(N)c(C(=O)Nc4ccc(Cl)cc4F)sc3n2)c1	39	-11%	-21%
CC(C(O)c1ccccc1)N(C)CCOC(c1ccccc1)c1ccccc1 (stereo unspecified)	29	-26%	-26%
